Source: PubChem BioAssay (NMMLSC)
BoNT A protease: blocks Botulinum neurotoxin A light chain protease; multiplex microsphere protease substrate cleavage, flow cytometry; inhibition, % at 10 µM; 360,000 compounds, 0.17% hits; AID 588499; also: plate controls were buffer without enzyme for full effect and enzyme alone for no effect
BoNT-F LC inh: BoNT F light chain protease inhibition | inhibition, % at 10 µM | 360,000 compounds, 0.22% hits | Multiplex microsphere protease cleavage assay, flow cytometry; in the data active = inhibition above about 35%, passing the limit was not always enough; inconclusive = no clear call, values can overlap the other calls; also: plate controls were buffer without enzyme for full effect and enzyme alone for no effect
Autofluor counter: counter-screen for toxin protease inhibitors: compound fluorescence; compound autofluorescence counterscreen, microsphere flow cytometry; active compounds read high; fluorescence intensity (no concentration beside the values); 360,000 compounds, 3.1% hits; AID 624483; in the data active = fluorescence intensity above about 16000; inconclusive = no clear call, values can overlap the other calls
Anthrax LF inh2: inhibitors of Bacillus anthracis lethal factor protease. 360,000 compounds, 0.12% hits. multiplex microsphere protease cleavage assay, LF. inhibition, % at 10 µM; also: plate controls were buffer without enzyme for full effect and enzyme alone for no effect
Target sequence (P15917 whole entry, looked up): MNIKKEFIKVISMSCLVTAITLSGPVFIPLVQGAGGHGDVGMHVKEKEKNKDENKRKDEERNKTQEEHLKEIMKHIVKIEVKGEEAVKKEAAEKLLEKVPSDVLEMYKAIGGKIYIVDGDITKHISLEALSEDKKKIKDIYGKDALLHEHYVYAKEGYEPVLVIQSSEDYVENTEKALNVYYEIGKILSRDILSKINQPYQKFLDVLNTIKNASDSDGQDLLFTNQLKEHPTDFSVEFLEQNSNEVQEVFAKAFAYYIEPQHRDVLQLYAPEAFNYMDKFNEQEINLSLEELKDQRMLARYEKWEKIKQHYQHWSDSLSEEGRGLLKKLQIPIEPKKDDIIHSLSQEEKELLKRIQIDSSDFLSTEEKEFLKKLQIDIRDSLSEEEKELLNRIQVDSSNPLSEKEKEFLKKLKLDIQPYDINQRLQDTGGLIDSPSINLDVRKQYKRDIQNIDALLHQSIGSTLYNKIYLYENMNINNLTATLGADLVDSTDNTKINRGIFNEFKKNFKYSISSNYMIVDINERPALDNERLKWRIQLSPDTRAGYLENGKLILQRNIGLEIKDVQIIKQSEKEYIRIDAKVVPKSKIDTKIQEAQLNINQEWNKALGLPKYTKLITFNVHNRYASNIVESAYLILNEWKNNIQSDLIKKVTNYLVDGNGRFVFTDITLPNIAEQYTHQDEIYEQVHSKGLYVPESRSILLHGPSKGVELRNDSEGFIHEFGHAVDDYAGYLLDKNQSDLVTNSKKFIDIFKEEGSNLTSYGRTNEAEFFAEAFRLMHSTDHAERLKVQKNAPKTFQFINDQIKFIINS
* = called active by the depositor; ? = inconclusive. Most compounds without a hit are left out; they make up all but 3.5% or so of the library. Rule as the data show it, unless noted: active = inhibition above about 30%; inconclusive = no clear call, values can overlap the other calls; inactive = below that.

SMILES	BoNT A protease	BoNT-F LC inh	Autofluor counter	Anthrax LF inh2
O=C1CC(c2ccc(S(=O)(=O)NCCOc3ccccc3)cc2)CN1 (stereo not drawn)	3.1	2.0	21883*	-2.2
O=C(CSc1ncnc2nc[nH]c12)NCCc1ccccc1	-0.6	3.6	3124	-6.9
COc1ccc(C(=O)OCC(=O)c2cc(OC)ccc2OC)c(OC)c1	-0.3	-7.2	2846	0.6
CCOc1ccc(NC(=O)c2cccc(-n3cnnn3)c2)cc1	?	-4.3	23535*	-2.2
Cc1ccc(OCC(=O)N2CCCC(CCC(=O)N(C)CCc3ccccn3)C2)cc1 (stereo not drawn)	0.1	-0.8	2294	-0.7
COc1cccc(-c2nnc(SCCC(=O)O)n2C)c1	0.4	-0.1	23530*	2.3
CCC(=NCc1cc(OC)cc(OC)c1)c1c(O)n(C)c(=O)n(C)c1=O	?	-2.2	24024*	-4.7
CCOc1ccc(N=C(NC#N)SCC)cc1	-6.0	-12.9	13339	-6.5
COc1ccc(NC(=O)c2c(F)cccc2Cl)cc1S(=O)(=O)N1CCOCC1	0.2	-3.4	3437	4.8
COC(=O)c1cc(C(=O)OC)cc(N2C(=O)CC(NNC(=O)c3ccccc3Br)C2=O)c1 (stereo not drawn)	-5.9	-7.9	17445*	-7.5
COc1ncnc2c1ncn2CCCNCC(C)c1ccccc1 (stereo not drawn)	-0.6	-7.3	3948	-0.5
O=C(CSc1nnc(-c2cnccn2)n1Cc1ccco1)c1ccccc1	-2.5	-5.9	17135*	-4.1
COc1ccccc1NC(=O)c1cc(S(=O)(=O)N2CCC3(CC2)OCCO3)ccc1F	-0.2	0.8	20818*	-0.4
C=CCn1c(SCCOc2ccccc2)nnc1C(C)NC(=O)c1ccccc1 (stereo not drawn)	-0.5	-7.5	6043	-3.3
COc1ccc(C(=O)NCCn2cc(SCC(=O)Nc3cc(C)on3)c3ccccc32)cc1OC	0.6	?	3775	-0.4
CCN(CC(=O)NCc1cccs1)C(=O)c1ccc(NS(=O)(=O)c2ccc(C(C)=O)cc2)cc1	2.3	-5.0	5462	3.5
COc1cccc(-c2nnc(SCC(=O)OC(C)C)n2N)c1	-0.9	-2.5	19700*	-2.9
O=C(NC1CC2CCCC(C1)N2C(=S)Nc1ccccc1)C1CC1 (stereo not drawn)	0.2	29.1	3422	-0.7
O=S(=O)(c1ccc(F)cc1)N(CCO)CC(O)Cn1c2ccccc2c2ccccc21 (stereo not drawn)	-2.0	-7.0	16893*	-5.3
COc1ccc(OC)c(N/C=C2/CCCCC2=O)c1	-4.4	-7.1	21967*	-2.1
Cc1ccc(NC2c3ncccc3C(=O)N2Cc2ccc(F)cc2)cc1 (stereo not drawn)	-1.5	-6.1	10645	-5.8
COCc1nnc(NS(=O)(=O)c2c(C)cc(C)cc2C)s1	-0.2	-0.3	23383*	-0.3
COC(=O)c1cc(NC(=O)c2ccc(OC)cc2)c(=O)oc1C	-0.8	-4.4	4881	-0.2
Cc1ccc(CN(C(=O)c2ccccc2[N+](=O)[O-])C2CCS(=O)(=O)C2)o1 (stereo not drawn)	-0.9	-7.4	4726	-3.7
Cc1nc(C(F)(F)F)c(C(=O)NC(=O)Nc2ccccc2)s1	-1.1	0.0	16731*	-1.2
SMILES	BoNT A protease	BoNT-F LC inh	Autofluor counter	Anthrax LF inh2
CC(=O)CSc1nc(N)c(C#N)c(-c2cccs2)c1C#N	0.5	1.9	9364	4.8
CC(C)C[C@H]1COc2cccc(N(C)CCO)c2S(=O)(=O)N1	0.9	11.2	4057	-13.9
Cc1ccc(-n2nc(C)c3c2OC(N)=C(C#N)C3c2ccc(F)cc2)cc1 (stereo not drawn)	-0.3	-1.2	22457*	0.9
COc1ccc(C)cc1NC(=O)CSc1nnc(CC(=O)Nc2cccc(C(F)(F)F)c2)n1C	-0.2	-4.7	7882	-2.4
CCCSc1nnc(NC(=O)c2nc(SC)ncc2Cl)s1	?	8.2	19506*	-1.5
CCOC(=O)C1CCN(Cc2cccc(OCc3ccccc3)c2)CC1	2.7	-2.0	4017	-4.2
O=C(Nc1ccccc1)c1cccc(N2C(=O)C3C4CC(C(Br)C4Br)C3C2=O)c1 (stereo not drawn)	-2.0	-4.6	4497	-1.4
Cc1cc(=O)[nH]c(SC/C=C/c2ccccc2)n1	-6.7	-8.3	17675*	-5.3
CC(=O)c1cccc(S(=O)(=O)N2CCCC(c3nc(-c4ccc(C)o4)no3)C2)c1 (stereo not drawn)	?	-3.1	17085*	-2.5
COc1ccc(N/C=C2/CCCCC2=O)cc1	0.1	-3.7	21936*	-0.9
C=C(C)C1CC=C(C)/C(=N/NC(=O)CNc2ccc(OCC)cc2)C1 (stereo not drawn)	?	-0.1	21006*	-13.2
CCC(Oc1ccc(C)c(C)c1)C(=O)O (stereo not drawn)	-0.2	-1.1	16400*	4.2
CCc1ccccc1NC(=O)Cn1nnc(-c2cccnc2)n1	0.4	1.6	22832*	-0.6
CCOc1cc(-c2nnn(CC(=O)N3CCCCC3)n2)ccc1OC	-0.3	0.5	3362	-7.5
CCCC(c1nnnn1CS(=O)(=O)c1ccc(C)cc1)N1CCC(C(N)=O)CC1 (stereo not drawn)	-5.5	-29.1	3426	2.3
CCOc1oc(-c2ccc(OC)cc2)nc1C(F)(F)F	0.3	-0.7	16401*	0.0
COc1ccccc1C(=O)NCCn1cc(SCC(=O)Nc2cc(C)on2)c2ccccc21	?	-2.0	16999*	-3.7
Nc1ccc(-c2c3ccccc3nc3ccccc23)cc1	1.4	?	3969	-4.1
CCOC(=O)N1CCN(c2cc3[nH]c(=S)[nH]c3cc2F)CC1	7.5	7.8	21312*	0.0
O=C1CCCCN1CCCC(=O)N1CCCC(Nc2ccccc2)C1 (stereo not drawn)	1.4	2.2	4355	1.1
C=CCSc1nnc(-c2cccc3ccccc23)o1	-0.1	10.5	2777	-0.4
CCc1nc(OCCN(CC)CC)c2oc3ccccc3c2n1	-0.4	-7.9	6107	0.7
Cn1c2c(c3ccccc31)CCSC2=O	0.1	1.2	22095*	-5.3
CCc1nc2ccc(C(=O)Nc3ccc(C(=O)N(C)C)cc3)cn2c1N(C)CCCc1ccccc1	0.1	-0.3	3875	-0.3
CC1CC(c2ccccc2)n2nc(NC(=O)c3ccco3)nc2N1 (stereo not drawn)	1.8	?	3609	0.0
SMILES	BoNT A protease	BoNT-F LC inh	Autofluor counter	Anthrax LF inh2
Cc1ccc(-c2noc(C3CCCN(S(=O)(=O)c4ccc5ccccc5c4)C3)n2)o1 (stereo not drawn)	-1.3	-12.4	8524	-5.8
Cc1ccc(NC(=O)C2CCCN2C(=O)Oc2ccccc2)cc1C (stereo not drawn)	5.5	7.3	17854*	-0.5
Cc1cc(O)c(C(C)C)cc1NC1=NS(=O)(=O)c2ccccc21	-1.0	-2.8	16315*	-2.4
O=S(=O)(c1ccc(SCc2ccccc2F)nc1)N1CCCC1	-0.5	-13.9	4053	-0.3
CCOc1ccc(N=C(NC#N)SCC(=O)NC2CC2)cc1	?	-1.2	23167*	-2.3
CCOC(=O)c1sc(NC(=O)CSc2nc(C)cc(-c3ccccc3)n2)c(C#N)c1C	2.2	-1.4	19559*	-6.6
